# In PubChem BioAssay AID463173 (ICCB-Longwood Screening Facility, Harvard Medical School, 2010):
# About 4,300 (8.3%) of roughly 52,000 compounds were called active. The full list was thinned out, with actives kept by preference. Values without a mark were called inactive. Cut-off read from the data, not from the text of the source: active = survival mostly below about 52% (no sharp cut-off); inactive = mostly above about 56%.
# System: DeltatarO mutant
# Experiment: S. aureus survival, RN4220 and DeltatarO strains – OD600, teichoic acid synthesis inhibitors, primary screen (AID 463173)
# Conditions: S. aureus RN4220 wild type/DeltatarO growth, OD600, 18 h, stronger effect = lower value, screened at 18.75 µg/mL (by protocol)
row,Compound,survival
1,CCc1nn(Cc2cccc(F)c2)c(=O)c2cc3cc(C)ccc3n12,40% (active)
2,Cc1ccc(-c2nc(NC(=O)CSc3ncnc4sc5c(c34)CCC(C)C5)ns2)cc1 (stereo not given),69%
3,Cc1ccc(S(=O)(=O)c2nc(-c3ccc(F)cc3)oc2SCC(=O)NC2CCCCC2)cc1,149%
4,COc1ccc(N2CCN(S(=O)(=O)c3ccc4c(c3)C(C(C)C)C(=O)N4)CC2)cc1 (stereo not given),125%
5,CCCCNC(=O)CSc1nc2cc3c(cc2c(=O)n1Cc1ccc(C(=O)NCCc2ccc(OC)c(OC)c2)cc1)OCO3,85%
6,Cc1oc(-c2ccc(Cl)cc2)nc1CN1CCCC(C(=O)NCc2ccccc2)C1 (stereo not given),93%
7,Cc1ccc(Cl)cc1NC(=O)Cn1c(=O)n(CCC(=O)NCc2ccc3c(c2)OCO3)c(=O)c2sccc21,79% (active)
8,O=S1(=O)C=C(Sc2nnnn2-c2ccccc2)c2ccccc21,4% (active)
9,COc1ccc(-c2nc3ccccc3o2)cc1NC(=O)c1cc(Br)ccc1OC,40% (active)
10,COc1cccc(C(=O)Nc2ccccc2C(=O)OCc2cc(=O)n3nc(C4CC4)sc3n2)c1,65%
11,O=C(CN1CCCC1)N1N=C(c2cccs2)CC1c1cccs1 (stereo not given),86%
12,O=C(Cc1cccs1)NC1CC(=O)N(c2ccc(Cl)cc2)C1 (stereo not given),67%
13,CCCCOC(=O)c1cccc(NC(=O)c2cc3ccccc3o2)c1,1% (active)
14,CCn1c(NCc2cccc(Cl)c2)nc2ccccc21,102%
15,CC(=O)c1ccc(NC(=O)COc2ccccc2-c2nc(-c3ccccc3)no2)cc1,48%
16,Cc1cccc(NC(=O)CSc2nc3c([nH]c4ccccc43)c(=O)n2C)c1C,80%
17,CCCN1C(=O)CN(C2CCCCCC2)C(=O)C1c1ccc(OCC)c(OC)c1 (stereo not given),109%
18,CCc1ccccc1NC(=O)c1cc2sc(Cl)cc2n1CC,77%
19,COc1cccc(OCc2cc(=O)n3cc(C)sc3n2)c1,40% (active)
20,COc1ccc(CNC(=O)COCc2cc(-c3ccc4c(c3)OCO4)on2)cc1,94%
21,COc1ccc(NC(=O)CS(=O)CC(=O)NC2CCCc3ccccc32)cc1 (stereo not given),60%
22,CN(C1CCCCC1)S(=O)(=O)c1ccc2c(c1)c(=O)c(C(=O)NCCc1ccccc1)cn2C,79%
23,O=C(c1ccccc1Cl)n1nc(-c2cccnc2)nc1NCc1ccc(F)cc1,55%
24,COc1ccccc1CNC(=O)C1CCN(S(=O)(=O)c2ccc3c(c2)CCCN3C(C)=O)CC1,83%
25,CCc1nn(CCCC(=O)NCc2ccccc2OC)c(=O)c2cc3occc3n12,84%

row,Compound,survival
1,O=C(CSc1nncn2c1cc1occc12)Nc1ccc(F)c(Cl)c1,65%
2,Cc1ccc(-c2c3c(=O)n(C)c(=O)n(C)c3cn2-c2cc(C)ccc2O)cc1,75%
3,Cc1ccccc1C(=O)Nc1sc2c(c1C(=O)N1CCCCC1)CCC(C)C2 (stereo not given),49%
4,COc1ccc(S(=O)(=O)c2c(Nc3c(C)cccc3C)sc(C(=O)c3ccc(F)cc3)c2N)cc1,98%
5,Cc1c(Cl)cccc1NC(=O)NCCOCCn1c(=O)oc2ccccc21,51%
6,CC(=O)c1c(C)oc2c1cc(NS(=O)(=O)c1ccc(Cl)c(C)c1)c1ccccc12,70%
7,COC(=O)c1c(NC(=O)c2cc(=O)c3c(C)cc(C)cc3o2)sc2c1CCCC2,61%
8,Cc1ccccc1NC(=O)c1c(NC(=O)C(F)(F)F)sc2c1CCCCC2,-3% (active)
9,Cc1ccccc1CN1C(=O)C2(c3ccccc31)N(c1ccccc1)C(=O)CS2(=O)=O (stereo not given),124%
10,Cc1ccc(S(=O)(=O)c2nc(S(=O)(=O)c3ccc(C)cc3)c(NCCCOC(C)C)s2)cc1,75%
11,COc1ccccc1CNC(=O)CN1C(=O)CCCc2ccccc21,94%
12,CCOC(=O)c1c(NC(=O)c2cc3ccccc3c(=O)o2)sc2c1CCC(C(C)(C)C)C2 (stereo not given),53%
13,Cc1ccc(-c2nc(CS(=O)CC(=O)N3CCN(c4ccccc4)CC3)c(C)o2)cc1 (stereo not given),62%
14,COc1ccc(NC(=O)c2c(NC(=O)COc3ccccc3)sc3c2CCC(C(C)(C)C)C3)cc1 (stereo not given),75%
15,O=C(Nc1ccccc1C(=O)OCc1cc(=O)n2c3c(sc2n1)CCCC3)c1ccccc1,107%
16,Cc1oc(-c2ccccc2F)nc1CS(=O)(=O)CC(=O)N1CCN(c2ccc(Cl)cc2)CC1,43% (active)
17,Cc1ccc(C(=O)NCc2nnnn2-c2ccc(C)c(C)c2)cc1,115%
18,CC(C)(C)c1ccc(S(=O)(=O)c2cnc(SCC(=O)Nc3ccc4c(c3)OCCO4)[nH]c2=O)cc1,120%
19,O=C(NCc1ccccc1)c1ccc2c(c1)nc1n2CCOC1,84%
20,Cc1cc(=O)n(Cc2cccc(Cl)c2)c2c1c(C)nn2C,102%
21,COc1ccc(NC(=O)CSc2nc(-c3cccs3)cc(C(F)(F)F)n2)cc1Cl,37% (active)
22,COc1ccc(OCC(=O)Nc2ccc(-c3nc4cc(C)cc(C)c4o3)cc2)cc1,75%
23,Cc1noc(-c2ccc(N3CCCCC3C)c([N+](=O)[O-])c2)n1 (stereo not given),108%
24,Cc1ccc(CSc2c(C)cnc3c2c(=O)n(C)c(=O)n3C)cc1,78%
25,CCOC(=O)CC(=O)CSc1nc2ccsc2c(=O)n1Cc1ccccc1,118%

row,Compound,survival
1,CCOc1ccc(-c2c(C)nn3c(C)c(C(=O)Nc4cc(C)cc(C)c4)cnc23)cc1OCC,118%
2,Fc1ccccc1C(NCCc1ccc(Cl)cc1)c1nnc(-c2ccccc2)o1 (stereo not given),-9% (active)
3,CCc1ccc(CN(C(=O)c2cc(=O)c3ccc(C)cc3o2)C2CCS(=O)(=O)C2)cc1 (stereo not given),107%
4,COc1ccc(OC)c(S(=O)(=O)N2CCC(c3ccncc3)CC2)c1,122%
5,Cc1ccccc1NC(=O)c1nc(S(C)(=O)=O)ncc1N(Cc1ccco1)Cc1sccc1C,43% (active)
6,CCCCc1nc2ccccc2c(C(=O)O)c1C,75%
7,Cc1ccccc1-c1noc(-c2ccc(N3CCCC3)c([N+](=O)[O-])c2)n1,65%
8,Cc1ccc2oc(-c3ccc(Cl)c(NC(=O)Cc4ccccc4)c3)nc2c1,95%
9,Cc1ccc(Nc2c3c(nc4nncn24)CCC3)cc1,62%
10,O=C(Nc1ccc2oc(-c3ccccc3F)nc2c1)c1ccccc1Cl,49% (active)
11,CCN(CC)S(=O)(=O)c1ccc(C(=O)NCCSc2c(-c3ccc(F)cc3)[nH]c3ccccc23)cc1,69%
12,O=C(CC(NCc1ccccc1)C(=O)O)NC1CCCCC1 (stereo not given),102%
13,CCOc1nc(NC(=O)NS(=O)(=O)Oc2ccccc2)nc(-c2ccccc2)n1,70%
14,CCc1c(C)nc2cc(-c3ccccc3)[nH]n2c1=O,73%
15,CCC1CN(S(=O)(=O)c2cc(-c3cc(C)no3)ccc2C)c2cc(Cl)ccc2O1 (stereo not given),75%
16,COc1ccc(N(C)S(=O)(=O)c2ccc3c(c2)n(C)c(=O)c(=O)n3C)cc1,86%
17,Cc1ccc(Cc2c(C)nc3nc(SCC(=O)NC(C)c4ccccc4)nn3c2C)cc1 (stereo not given),53%
18,CCN(CC)C(=O)CSc1nc2c(c(=O)n(C)c(=O)n2C)n1Cc1ccccc1,76%
19,Cc1cc(C)c(Cn2c3ccccc3c3cnn(CC(=O)N4CCCCCC4)c(=O)c32)c(C)c1,9% (active)
20,CCOc1ccc(CNC(=O)CCC(=O)N2CC(C)Sc3ccccc32)cc1 (stereo not given),56%
21,O=C(CC(c1cccs1)N1Cc2ccccc2C1=O)Nc1ccc(Cl)cc1 (stereo not given),131%
22,Cc1ccc(N(CC(=O)Nc2ccc(C)c(F)c2)S(=O)(=O)c2c(C)n[nH]c2C)cc1,66%
23,Cc1cccc(Cc2c(C)nc3nc(SCC(=O)NCc4ccc(F)cc4)nn3c2C)c1,56%
24,COC(=O)c1cnn2c(C(F)(F)F)cc(-c3ccccc3)nc12,68%
25,Cc1cc(C)c(NC(=O)C2CCN(c3nnc(C)c4c(C)n(-c5ccccc5)nc34)CC2)c(C)c1,52% (active)

row,Compound,survival
1,CCOc1ccccc1CNC(=O)C1CCN(c2nc3ccccc3nc2C(F)(F)F)CC1,69%
2,CCc1ccccc1NC(=O)Cc1c(C(=O)O)[nH]c2ccc(Cl)cc12,80%
3,Cc1cccc(Nc2nc(Nc3cccc(C)c3)nc(N3CCOCC3)n2)c1,1% (active)
4,CCOc1ccc2nc(NCCNC(=O)C3CCCCC3)c(C#N)cc2c1,106%
5,CCOC(=O)c1c(NC(=O)c2cc(-c3ccc(OC)c(OC)c3)on2)sc(C)c1C,42% (active)
6,CCCOc1ccc(CNC(=O)C(NS(=O)(=O)c2cccs2)C(C)C)cc1 (stereo not given),77%
7,COc1ccccc1CNC(=O)c1cc(S(=O)(=O)N2CCCCCC2)cn1C,113%
8,Cn1c(=O)n(C)c2cc(N3CCOCC3)c(NC(=O)c3ccc(Cl)cc3)cc21,87%
9,Cc1ccc(Nc2c(-c3ccc(C)cc3)nc3c(C)cccn23)cc1,9% (active)
10,COc1ccc(CNC(=O)C2CCN(S(=O)(=O)c3ccc(F)cc3)CC2)cc1,71%
11,CC(=O)Nc1ccc(NC(=O)c2ccc(COc3ccc(Cl)cc3Cl)o2)cc1,46% (active)
12,CCOc1ccc2nc(N3CCC(C(=O)Nc4ccccc4CC)CC3)sc2c1,70%
13,CCCN1C(C(=O)c2ccccc2)=C(OC(=O)COc2ccccc2)c2ccccc2S1(=O)=O,49%
14,Cc1ccc(SCC(=O)Nc2ccc(O)c(-c3nc4cc(C)ccc4o3)c2)cc1,64%
15,OCCCn1c(-c2ccc(F)cc2)csc1=Nc1ccc(F)cc1,39% (active)
16,CC1CC(C(F)F)n2nc(C(=O)Nc3sc4c(c3C#N)CCC(C(C)(C)C)C4)nc2N1 (stereo not given),103%
17,CCOC(=O)c1ccccc1NC(=O)CN1C(=O)CC(c2ccccc2)Sc2ccccc21 (stereo not given),92%
18,Cc1ccccc1CSc1nc2cc(C(=O)NC3CCCC3)ccc2c(=O)n1Cc1ccccc1,107%
19,COc1ccc(-n2c(=O)c3ccc(C(=O)NCc4ccc(C)cc4)cc3n(Cc3ccc(F)cc3Cl)c2=O)cc1,99%
20,CCc1ccc(CNC(=O)CCn2c(=O)c3cccn3c3ccc(F)cc32)cc1,91%
21,CC(NC(=O)c1ccc(Cn2c(=O)c3cccn3c3cccnc32)cc1)c1ccccc1 (stereo not given),101%
22,Cc1ccc(OCCSc2nc3ccccc3n2CC(=O)NC(C)C)cc1,52%
23,COc1cccc(CNC(=O)CCc2c(C)nc3c(c(C)nn3-c3ccc(C)c(C)c3)c2C)c1,67%
24,Cc1cc(Br)ccc1NC(=O)C(NS(=O)(=O)c1cccs1)c1ccccc1 (stereo not given),31% (active)
25,CS(=O)(=O)N(Cc1ccccc1)c1ccc(C(=O)Nc2ccc(Cl)cc2)cc1,145%
